This excerpt belongs to a sample that is enriched for hits.
ER stress death – ER stress cell death inhibition; AID 1010; CSM14.1 thapsigargin ER stress survival, ATP luminescence; 48,000 compounds, 0.33% hits; relative survival (cellular ATP), % at 15 µg/mL (by protocol);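 active means survival measured by cellular ATP above 50% at 15 µg/ml in the first screen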;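 further: cell death triggered by about 15 µM thapsigargin; ATP read 24 h after thapsigargin was added; plate controls were thapsigargin with DMSO for no effect and DMSO without thapsigargin for full effect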
* = called active by the depositor.

SMILES	ER stress death
Oc1ccc(Br)cc1CN1CCN(Cc2ccccc2Cl)CC1	0.8
COc1ccc(Br)cc1CN1CCN(C(=O)COc2ccc(Cl)cc2)CC1	23.5
O=C(COc1ccc(Cl)cc1)N1CCN(Cc2cccc(F)c2)CC1	-2.3
Cc1cc(C=C2C(=O)NC(=S)NC2=O)c(C)n1C	0.5
COc1ccc(CN2CCN(C(=O)COc3ccc(Cl)cc3)CC2)cc1OCc1ccccc1	69.2*

Bioassay records: PubChem BioAssay, Sanford-Burnham Center for Chemical Genomics
